Results as given in publication PMC4336329 (PLoS ONE, 2015).
Hit rate of the full screen: of about 310,000 compounds, about 2,200 (0.71%) showed an effect of 50% or more. Effects have a minus sign here. Only a selection was taken, and strong results are over-represented in it overall.

What follows are compounds tested against human ether-à-go-go-related gene (hERG) potassium channel (human, UniProt Q12809) (assay: primary screen, population patch clamp on CHO cells stably expressing hERG; higher = less effect of the substance).
Sequence of human ether-à-go-go-related gene (hERG) potassium channel (Q12809 whole entry, looked up): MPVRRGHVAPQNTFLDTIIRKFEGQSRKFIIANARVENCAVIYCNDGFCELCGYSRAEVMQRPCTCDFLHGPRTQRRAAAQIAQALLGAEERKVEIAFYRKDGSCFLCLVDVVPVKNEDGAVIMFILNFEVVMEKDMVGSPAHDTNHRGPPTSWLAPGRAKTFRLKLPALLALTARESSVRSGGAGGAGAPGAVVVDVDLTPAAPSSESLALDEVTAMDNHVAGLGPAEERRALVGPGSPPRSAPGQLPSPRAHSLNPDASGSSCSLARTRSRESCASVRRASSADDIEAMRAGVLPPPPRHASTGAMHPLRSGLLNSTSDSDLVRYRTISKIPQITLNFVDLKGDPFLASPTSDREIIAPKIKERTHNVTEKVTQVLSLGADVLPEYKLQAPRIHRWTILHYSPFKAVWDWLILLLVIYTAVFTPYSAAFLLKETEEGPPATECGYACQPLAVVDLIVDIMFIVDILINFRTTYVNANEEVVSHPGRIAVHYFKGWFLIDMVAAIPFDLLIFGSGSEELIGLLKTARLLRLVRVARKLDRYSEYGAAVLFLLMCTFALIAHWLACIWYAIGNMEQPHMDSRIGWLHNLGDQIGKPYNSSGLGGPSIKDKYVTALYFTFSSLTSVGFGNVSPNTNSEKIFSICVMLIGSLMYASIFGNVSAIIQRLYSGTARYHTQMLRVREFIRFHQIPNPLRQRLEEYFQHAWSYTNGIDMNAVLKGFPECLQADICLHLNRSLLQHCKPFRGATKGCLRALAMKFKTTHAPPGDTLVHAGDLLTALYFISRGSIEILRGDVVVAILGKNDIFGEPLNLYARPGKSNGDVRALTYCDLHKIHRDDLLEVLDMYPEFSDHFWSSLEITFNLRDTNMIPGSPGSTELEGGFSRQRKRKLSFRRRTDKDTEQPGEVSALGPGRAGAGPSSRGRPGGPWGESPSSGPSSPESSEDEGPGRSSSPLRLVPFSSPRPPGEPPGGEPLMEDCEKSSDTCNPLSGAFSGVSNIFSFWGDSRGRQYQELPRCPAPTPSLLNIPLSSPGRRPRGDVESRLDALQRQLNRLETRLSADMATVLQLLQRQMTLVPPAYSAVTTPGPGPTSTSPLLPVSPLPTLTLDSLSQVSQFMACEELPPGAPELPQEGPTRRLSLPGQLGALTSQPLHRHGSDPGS

Row | Compound | hERG current change (%, negative = inhibition) at 1uM [%]
1 | CC(C)CCN1CCN(Cc2cccn2-c2nccs2)CC1CCO (stereo not drawn) | -17.6
2 | CCOCCCn1c(=NC(=O)c2cccs2)c(C#N)cc2c(=O)n3ccccc3nc21 | -49.3
3 | CCCc1cc(C(=O)N2CCCC(N3CCN(c4ccccc4C)CC3)C2)n(C)n1 (stereo not drawn) | 3.48
4 | COC(=O)c1[nH]c2ccc(Cl)cc2c1NC(=O)CCN1CCN(C2CCCCC2)CC1 | -69.5
5 | Cc1n[nH]c(=O)nc1N/N=C/c1cccs1 | 14.8
6 | Cl.OC(COCc1ccc2c(c1)OCO2)CN1CCC(Cc2ccccc2)CC1 (stereo not drawn) | -79.4
7 | Br.COc1ccc(C(=O)CN2CCCCC2)cc1 | 13.9
8 | CC(NC(=O)C(=O)NCCN1CCN(C(=O)c2ccc([N+](=O)[O-])cc2)CC1)c1ccccc1 (stereo not drawn) | -67.8
9 | COc1ccccc1N1CCN(C(=O)CSc2nnc3c4ccccc4nc(Cc4ccccc4)n23)CC1 | -1.26
10 | CN(C)S(=O)(=O)N1CCN(c2ccc([N+](=O)[O-])cc2)CC1 | -60.5
11 | O=C(COc1ccc2ccc(=O)oc2c1)Nc1nccs1 | 2.46
12 | COc1ccc(C(=O)NCCc2ccccc2F)cc1OC1CCN(C(C)=O)CC1 | 12.5
13 | CC1(C)OC(=O)C(=CNc2ccccc2)C(=O)O1 | 2.21
14 | Cc1ccc(CN2CCN(Cc3ccccc3)C(CCO)C2)s1 (stereo not drawn) | -26.7
15 | CCOc1ccc(C(=O)NC(=S)Nc2ccccc2N2CCCCC2)cc1[N+](=O)[O-] | 8.22
16 | CCOC(=O)N1CCC(NCCNC(=O)c2cccs2)CC1 | 5.13
17 | COc1cccc(NC(C)=[N+](C)CCNS(=O)(=O)c2ccc(Cl)cc2)c1.[I-] | -36.6
18 | COc1ccc(C(=O)Nc2ccc(S(=O)(=O)N3CCCCC3)cc2)cc1OC | -0.152
19 | CC(=O)c1ccc(NC(=O)COC(=O)c2c[nH]c3ccccc23)cc1 | 14.4
20 | N=c1c(S(=O)(=O)c2ccc(Br)cc2)cc2c(=O)n3ccccc3nc2n1Cc1ccco1 | 15.4
21 | O=C(COC(=O)CCc1ccccc1)NCc1ccccc1 | 12.3
22 | Cc1cc(C)nc(SCC(=O)N(C)CC(=O)Nc2c(Cl)cccc2Cl)n1 | 7.52
23 | CCOC(=O)c1cc2c(=O)n3ccccc3nc2n(CC2CCCO2)c1=NC(C)=O (stereo not drawn) | 16.6

Row | Compound | hERG current change (%, negative = inhibition) at 1uM [%]
24 | CCOc1ccc(N2CC(C(=O)Nc3ccc(S(=O)(=O)N4CCCC4)cc3)CC2=O)cc1 (stereo not drawn) | 6.22
25 | COC(=O)c1oc2ccccc2c1NC(=O)c1ccccc1O | 16.2
26 | CCC(C)N(C)Cc1cccc(C2(O)CCN(S(=O)(=O)c3ccc(F)c(C)c3)CC2)c1 (stereo not drawn) | -71.2
27 | Cc1ccc2c(CN3CCOCC3)cc(=O)oc2c1 | -6.01
28 | O=C(COC(=O)c1ccco1)NCC1CCCO1 (stereo not drawn) | -0.29
29 | Brc1ccccc1OCCCN1CCCC1.O=C(O)C(=O)O | 8.64
30 | CCn1c(SCC(=O)Nc2nc(C)cs2)nnc1-c1ccoc1C | 10.4
31 | C/C(=N/NC(=O)c1ccc(C)nc1)c1ccc2c(c1)CCCC2 | -4.02
32 | Cl.NS(=O)(=O)c1ccc(CCNCc2cc(Br)ccc2OCc2ccccc2)cc1 | -44.9
33 | COc1ccc(/C=N/NC(=O)c2ccccc2[N+](=O)[O-])cc1CN1CCc2cc(OC)c(OC)cc2C1C (stereo not drawn) | -10.4
34 | CC1CCN(CCCCOc2ccc([N+](=O)[O-])cc2)CC1 | -77.8
35 | Cc1cccn2c(=O)nc(SCC(=O)NCc3ccco3)nc12 | 4.54
36 | CCOC(=O)CN1CCC(c2cc(-c3ccc(Cl)cc3)n[nH]2)CC1 | 22.3
37 | COc1ccc(C(=O)C2CCCN(Cc3cccn3-c3cccnc3)C2)cc1OC (stereo not drawn) | -34.9
38 | CCN(CC)S(=O)(=O)c1ccc(C(=O)NCc2ccc3[nH]c4c(c3c2)CCCC4)cc1 | 16.4
39 | O=C1Nc2ccccc2N=C(c2ccccc2)C1N1CCOCC1 (stereo not drawn) | 18.1
40 | COc1cccc(NC(=O)NCCCN2CCN(c3ccc(F)cc3)CC2)c1 | -51
41 | CC(O)C[NH+]=c1cc(-c2ccccc2)oc2ccc(Cl)cc12.F[B-](F)(F)F (stereo not drawn) | -57
42 | CCOC(=O)N/N=C/c1ccc(C)o1 | 5.21
43 | COc1cc(/C=C/C2=CC(C)(C)NC(=S)N2)cc(OC)c1OC | 8.95
44 | Cc1nc2ccccn2c(=O)c1CCN1CCC(C(=O)c2ccc(F)cc2)CC1 | -66.2
45 | CCN(CC)c1ccc(C(=O)c2ccccc2C(=O)O)c(O)c1 | 11.7
